system: Sporothrix schenckii ATCC 32286; assay: growth inhibition relative to untreated control; higher = more growth inhibition (more antifungal activity), active = 80 or more; extreme values may be limits of the assay; conditions: 1 µM; 48 h
Procedure, shortened: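 Yeast-form cells of the reference isolates (grown 7 days in brain heart infusion broth with 2% glucose at 36°C) were exposed at 1 x 10^5 CFU/ml to library compounds at a final 1 μM for 48 h at 35°C in 5% CO2. Growth was checked by visual inspection under an inverted light microscope and quantified by spectrophotometric readings. The value is percent growth inhibition relative to untreated control. Runs were in quadruplicate.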

Row | SMILES | growth inhibition
1 | CC(=O)N(CCN(C(=O)c1ccc(F)cc1)c1ccccc1)c1ccccc1 | 0% (inactive)
2 | Clc1ccc(CN2CCN(C3=NCCN3)CC2)cc1Cl | 17% (inactive)
3 | O=C(COc1cccc(F)c1)Nc1nc(-c2ccccn2)cs1 | 8.75% (inactive)
4 | O=C(Nc1nnc(-c2ccc(Cl)cc2)o1)c1cccc(C(F)(F)F)c1 | 85.5% (active)
5 | Cc1ccc(S(=O)(=O)n2cc(-c3ccnc(N)c3)c3cc(Br)cnc32)cc1 | 5.25% (inactive)
6 | Cc1nc(-c2ccccn2)nc(NCCc2ccc(S(C)(=O)=O)cc2)c1Cl | 0% (inactive)
7 | N#Cc1ccc(-c2ccc(OCC(N)=O)cc2)cc1 | 0% (inactive)
8 | CO[C@@H](C(=O)N1Cc2[nH]nc(NC(=O)c3ccc(N4CCN(C)CC4)cc3)c2C1)c1ccccc1 | 1.5% (inactive)
9 | O=C([C@@H](c1ccc(Cl)cc1)c1cccnc1)N1CCN(c2ccc(C(F)(F)F)cc2)CC1 | 2% (inactive)
10 | CO[C@H]1/C=C\O[C@@]2(C)Oc3c(C)c(O)c4c(O)c(/c(=C/NN5CCN(C)CC5)c(O)c4c3C2=O)=N\C(=O)/C(C)=C\C=C/[C@H](C)[C@H](O)[C@@H](C)[C@@H](O)[C@@H](C)[C@H](OC(C)=O)[C@@H]1C | 11.2% (inactive)
11 | Cc1cc(Nc2ccc(C(F)(F)F)cc2)n2ccnc2n1 | 1% (inactive)
12 | CC(C)(C)OC(=O)N1CCN(c2cc(-c3ccc(Oc4ccccc4)cc3)n[nH]2)CC1 | 0% (inactive)
13 | O=C(NCCN1CCCC1)c1cc(NCCCCN2CCC(F)(F)CC2)nc2ccc(Cl)cc12 | 8.5% (inactive)
14 | CCc1nc2ccc(C(=O)NCc3ccc4c(c3)OCO4)cn2c1N(C)Cc1cccs1 | 2.75% (inactive)
15 | COCC(C)NC(=O)CSc1ncnc2sc(-c3ccccc3)cc12 (stereo not drawn) | 14.2% (inactive)
16 | CCN(CC)CCCCCCNc1cc(OC)cc2c(C)ccnc12 | 2.25% (inactive)
17 | N=C(N)Nc1ccc(-c2ccc(-c3ccc(N=C(N)N)c(Cl)c3)o2)cc1Cl | 0% (inactive)
18 | O=C(NC1CC1)c1ccc(N2CCOc3ccc(Cl)cc32)s1 | 11.8% (inactive)
19 | Cc1cccc(NC(=O)c2cc(S(=O)(=O)N(C)c3ccc(F)cc3)ccc2Cl)n1 | 8.25% (inactive)

Row | SMILES | growth inhibition
20 | CC(C)(C)n1nc(Cc2cccc3ccccc23)c2c(N)ncnc21 | 0% (inactive)
21 | OC[C@H]1O[C@@H](n2c3ccc(Cl)cc3c3c(-c4cc5ccccc5o4)ncnc32)C(O)[C@H]1O (stereo partly drawn) | 18.8% (inactive)
22 | CN1CCN(S(=O)(=O)c2ccc(-c3ccc4c(Nc5ncc(Cl)cn5)ccnc4c3)cc2)CC1 | 10.8% (inactive)
23 | CCn1cnc2c(Nc3cc(F)cc(F)c3)nc(C#N)nc21 | 3.75% (inactive)
24 | O=S(=O)(c1ccc(Cl)cc1)N1CCN(C(=S)NCc2ccco2)CC1 | 12% (inactive)
25 | O=C(Nc1ccc(F)c(-c2nc3cc(-c4ccccc4)cnc3[nH]2)c1)N1CCCC1 | 7.75% (inactive)
26 | CC(C)(C)c1cc(C(=O)Nc2cccnc2)cc(C(=O)Nc2cccnc2)c1 | 4% (inactive)
27 | CC1CCCCN1C(=O)NCCc1coc(-c2ccc(F)cc2)n1 (stereo not drawn) | 0% (inactive)
28 | COc1ccc(-c2cnc3ccc(N4CCCC4)nn23)cc1OC | 0% (inactive)
29 | CS(=O)(=O)c1ccccc1C(=O)N(Cc1ccccc1)c1ccccc1 | 24% (inactive)
30 | CC(=O)N1CCc2cc3nc(C)cc(C)c3cc21 | 0% (inactive)
31 | Clc1ccc(-n2cc(COc3ccnc4ccccc34)nn2)cc1 | 10% (inactive)
32 | CC1CC1C(=O)NC1CCN(CC2(c3ccccc3)CCCCC2)CC1 (stereo not drawn) | 20.5% (inactive)
33 | C[C@H](C(N)=O)N1CCCC[C@H]1c1ccc(OCc2cccc(F)c2)cc1 | 10% (inactive)
34 | CCc1ccc(C(NCc2nc(N)nc(N(C)C)n2)C(C)C)cc1 (stereo not drawn) | 8.75% (inactive)
35 | N=C(N)c1ccc(-c2cc(-c3ccccc3)on2)cc1 | 10.5% (inactive)
36 | O=C(Nc1ccc2c(c1)B(O)OC2)c1ccccc1C(F)(F)F | 20.5% (inactive)
37 | O=C(Nc1nnc(-c2ccc(Cl)s2)o1)c1ccc(Cl)s1 | 42% (inactive)
38 | CC(C)C(C(=O)Nc1ccc(S(=O)(=O)N(C)C)cc1)c1ccc(Cl)cc1 (stereo not drawn) | 0.5% (inactive)
